We go through eleven molecules from PubChem BioAssay (NCATS).

Records with an inconclusive call do not appear. Active and inactive are the calls of the source. Calls follow the shape of the dose curve; as a rule, active = well fitted curve in the direction sought with a large enough effect; inconclusive = small, poorly fitted or top-dose-only effect, or another doubt; inactive = no such curve, though single readings can be large; an effect the other way counts as inactive or inconclusive. Numbered stars: 1 amine (or outer) side, 2 acyl side, 3 side chain; on linkers, the order of the positions; unused ones are H or OH. Bridge positions count the residues as written; N and C are the ends. Square brackets hold non-standard residues; d marks the D form. Peptide text beside a SMILES is read from it. * marks the point of attachment. ξ: configuration not given here. ΔAla(Z-3-ureido) = NC(=O)N/C=C(\N)C(=O)O; X2 = NC1=NC(O)CC(C(N[*:1])C(=O)[*:2])N1; ξβ3hOrn = NCCCC(N)CC(=O)*; Dap = NC[CH](N)C(=O)O

The target of assay [1] is Luciferin 4-monooxygenase (Photinus pyralis) (UniProt P08659). The assay can be described thus: Biochemical firefly luciferase enzyme assay for NPC (AID 624030). Also: nearly all actives have a fitted effect of over 70% in size. Also: potency is read from the fitted curve at half-maximal effect. Put shortly: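 Purified P. pyralis luciferase at 10 nM in 50 mM Tris Acetate (final), luminescence read within 5 minutes of enzyme addition to compounds. Activity normalised to PTC124 versus DMSO; concentration-response curves classed by r2, magnitude and activity.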

Assay [2] in a line: S16 Schwann cell viability assay (CellTiter-Glo assay) (AID 624031).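 Also: cellular ATP luminescence as a viability measure; nearly all actives have a fitted effect of over 70% in size.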 Put shortly: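 Native S16 Schwann cells (rat), serum-containing medium, overnight attachment then 24 h drug exposure at 37 °C/5% CO2. CellTiter-Glo ATP signal; normalized to cell-free and vehicle wells.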
A general note: Cellular ATP, detected with luciferase, serves as a proxy for viable cell number.

A short description of assay [3]: S16 Schwann cell PMP22 intronic element firefly luciferase assay (AID 624032). Also: nearly all actives have a fitted effect of over 30% in size. Also: potency is read from the fitted curve at half-maximal effect. Put shortly: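 Rat S16 Schwann cells stably carrying firefly luciferase driven by a PMP22 intronic element, in 10% FBS, treated 24 h at 37 C. ONE-Glo luminescence normalized to PTC124 control and DMSO (0%); curves classed by r2, magnitude and activity.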
The test system of another assay is AS120. The assay can be described thus: qHTS profiling for inhibitors of Plasmodium falciparum proliferation (AID 504749). Also: nearly all actives have a fitted effect of over 60% in size. Particulars: P. falciparum in erythrocytes, SYBR Green DNA, 72 h; series mostly up to 28.7 µM. Put shortly:
(§1)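 P. falciparum-infected erythrocytes (0.3% parasitemia, 2.5% hematocrit) incubated with compound 72 h at 37 C, 5% CO2. Parasite DNA detected by SYBR Green after lysis, overnight at room temperature; normalised to 0.29 uM artemisinin and DMSO.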

The subject of another assay is ATS95. Described as above. Particulars: P. falciparum in erythrocytes, SYBR Green DNA, 72 h; series mostly up to 28.7 µM. Put shortly: as §1
The test system of a further assay is CP191. The assay is described as above. Conditions: P. falciparum in erythrocytes, SYBR Green DNA, 72 h; series mostly up to 28.7 µM. In outline:
as §1

For the next assay, the system named is CP247. Described as above. Particulars: P. falciparum in erythrocytes, SYBR Green DNA, 72 h; series mostly up to 28.7 µM. In outline: as §1
The next assay has as its system CP250. Described as above. Particulars: P. falciparum in erythrocytes, SYBR Green DNA, 72 h; series mostly up to 28.7 µM. Put shortly:
as §1

Another assay concerns CP262. The assay is described as above. Particulars: P. falciparum in erythrocytes, SYBR Green DNA, 72 h; series mostly up to 28.7 µM. Put shortly:
as §1

For a further assay, the system named is CP297. The assay is described as above. Particulars: P. falciparum in erythrocytes, SYBR Green DNA, 72 h; series mostly up to 28.7 µM. In outline:
as §1

For the next assay, the system named is CP335. Described as above. Particulars: P. falciparum in erythrocytes, SYBR Green DNA, 72 h; series mostly up to 28.7 µM. Put shortly: as §1
The test system of the next assay is Dd2. The description is as above. Conditions: P. falciparum in erythrocytes, SYBR Green DNA, 72 h; series mostly up to 28.7 µM. In outline:
as §1

Another assay relates to ECU. The assay is described as above. Particulars: P. falciparum in erythrocytes, SYBR Green DNA, 72 h; series mostly up to 28.7 µM. Put shortly:
as §1

Another assay has as its system N140. The assay is described as above. Particulars: P. falciparum in erythrocytes, SYBR Green DNA, 72 h; series mostly up to 28.7 µM. In outline: as §1
The next assay concerns P93_24. The assay is described as above. Particulars: P. falciparum in erythrocytes, SYBR Green DNA, 72 h; series mostly up to 28.7 µM. Put shortly: as §1
For the next assay, the system named is PAD. The description is as above. Conditions: P. falciparum in erythrocytes, SYBR Green DNA, 72 h; series mostly up to 28.7 µM. Put shortly:
as §1

The next assay deals with TAB109. The assay is described as above. Conditions: P. falciparum in erythrocytes, SYBR Green DNA, 72 h; series mostly up to 28.7 µM. Put shortly: as §1
Another assay concerns TAB113. The assay is described as above. Conditions: P. falciparum in erythrocytes, SYBR Green DNA, 72 h; series mostly up to 28.7 µM. Put shortly:
as §1

The subject of another assay is TAB165. The description is as above. Particulars: P. falciparum in erythrocytes, SYBR Green DNA, 72 h; series mostly up to 28.7 µM. In outline: as §1

Chain of Luciferin 4-monooxygenase (Photinus pyralis) (P08659 whole entry, looked up): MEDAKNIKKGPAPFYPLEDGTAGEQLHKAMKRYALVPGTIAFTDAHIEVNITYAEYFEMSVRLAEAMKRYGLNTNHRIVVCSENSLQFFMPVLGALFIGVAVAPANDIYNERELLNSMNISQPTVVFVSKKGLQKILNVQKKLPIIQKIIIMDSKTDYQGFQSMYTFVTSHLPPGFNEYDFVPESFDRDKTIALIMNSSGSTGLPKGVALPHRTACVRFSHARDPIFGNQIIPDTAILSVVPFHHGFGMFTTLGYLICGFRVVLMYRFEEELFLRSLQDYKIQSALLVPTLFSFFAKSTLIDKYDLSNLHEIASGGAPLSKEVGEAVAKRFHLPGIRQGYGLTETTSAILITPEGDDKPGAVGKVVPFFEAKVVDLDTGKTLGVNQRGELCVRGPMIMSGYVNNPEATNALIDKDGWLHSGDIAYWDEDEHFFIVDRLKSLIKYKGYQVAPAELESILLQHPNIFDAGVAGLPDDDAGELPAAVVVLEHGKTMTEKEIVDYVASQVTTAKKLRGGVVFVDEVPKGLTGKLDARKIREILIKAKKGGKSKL

`CC(N)C(=O)NCC(=O)NC1CSSCC(C(=O)O)NC(=O)C(CO)NC(=O)C(C(C)O)NC(=O)C(Cc2ccccc2)NC(=O)C(C(C)O)NC(=O)C(CCCCN)NC(=O)C(Cc2c[nH]c3ccccc23)NC(=O)C(Cc2ccccc2)NC(=O)C(Cc2ccccc2)NC(=O)C(CC(N)=O)NC(=O)C(CCCCN)NC1=O` (stereo not drawn): the Potency result (in assay [1]; in assay [2]; in [3]; in the assay with AS120; in the assay on ATS95; in the assay on CP191) was “inactive” in each case. Also, the Potency entry in the assay with CP247, in the assay on CP250, with CP262, in the assay with CP297, in the assay with CP335 and with Dd2 was “inactive” throughout. In addition, the Potency result in the assay on ECU, in the assay on N140, in the assay with P93_24, in the assay on PAD, with TAB109 and in the assay with TAB113 was “inactive” each time. For the same molecule, the Potency entry in the assay on TAB165 was “inactive”.
In the case of `O=C1/C(=C\c2cccs2)CCC/C1=C/c1cccs1`, the Potency in assay [1] is 5.73 µM (active). The Potency entry (in [2]; in assay [3]; in the assay with AS120; with ATS95; with CP247; with CP250) was “inactive” in each case. For the same molecule, the Potency result with CP262, in the assay on CP297, with Dd2, in the assay with ECU, in the assay with N140 and in the assay on P93_24 was “inactive” in each case. The Potency result with PAD, with TAB109, in the assay with TAB113 and in the assay on TAB165 was “inactive” throughout.
In the case of `O=C(O)c1ccccc1-c1c2cc(Br)c(=O)c(Br)c-2oc2c(Br)c(O)c(Br)cc12`, the Potency entry (in [3]; in the assay on AS120; in the assay on ATS95; in the assay with CP191; in the assay with CP247; in the assay on CP250) was “inactive” in each case. Further, the Potency entry with CP262, with CP335, with Dd2, with ECU, in the assay on N140 and in the assay with P93_24 was “inactive” each time. Further, the Potency result with PAD, with TAB109, in the assay with TAB113 and with TAB165 was “inactive” throughout.
`NCCCC(N)CC(=O)NC1CNC(=O)C(C2CC(O)N=C(N)N2)NC(=O)/C(=C/NC(N)=O)NC(=O)C(CO)NC(=O)C(CO)NC1=O` (stereo not drawn) (ξβ3hOrn-[Dap]SS[ΔAla(Z-3-ureido)][X2]; lactam 1-C; configuration not given here): the Potency entry (in [1]; in [2]; in [3]; with AS120; in the assay on CP191; with CP247) was “inactive” each time. In addition, the Potency result in the assay on CP250, with CP262, with CP297, with CP335, in the assay on Dd2 and with ECU was “inactive” each time. Moreover, the Potency entry in the assay with N140, in the assay on P93_24, with PAD, with TAB109, in the assay on TAB113 and in the assay with TAB165 was “inactive” throughout.
Take `CCC(Oc1ccccc1)C(=O)NC1C(=O)N2C1SC(C)(C)C2C(=O)O` (stereo not drawn): the Potency entry (in assay [1]; in assay [2]; in assay [3]; with AS120; with ATS95; in the assay with CP191) was “inactive” each time. Besides, the Potency entry in the assay with CP247, in the assay on CP250, in the assay with CP262, with CP297, with CP335 and in the assay with Dd2 was “inactive” each time. The Potency entry in the assay on ECU, with N140, in the assay with P93_24, with PAD, with TAB109 and with TAB113 was “inactive” in each case. For the same molecule, the Potency result with TAB165 is “inactive”.
`CCC1NC(=O)C(NC(=O)c2ncccc2O)C(C)OC(=O)C(c2ccccc2)NC(=O)C2CC(=O)CCN2C(=O)C(Cc2ccccc2)N(C)C(=O)C2CCCN2C1=O` (stereo not drawn): the Potency result (in [1]; in assay [2]; in assay [3]; with ATS95; with CP191; with CP247) was “inactive” each time. The Potency result with CP250, in the assay on CP262, with CP297, in the assay with CP335, in the assay with TAB109 and with TAB113 was “inactive” each time.
As to `CC1(C)C(/C=C/C=C/C=C/C=C2\N(CCCCS(=O)(=O)O)c3ccc4ccccc4c3C2(C)C)=[N+](CCCCS(=O)(=O)[O-])c2ccc3ccccc3c21`, the Potency result (in assay [2]; in [3]; with AS120; in the assay on ATS95; with CP191; in the assay with CP247) was “inactive” in each case. For the same molecule, the Potency result in the assay with CP250, in the assay with CP262, in the assay with CP297, in the assay with Dd2, in the assay on ECU and with N140 was “inactive” in each case. The Potency result with P93_24, in the assay on PAD, in the assay with TAB109, in the assay on TAB113 and with TAB165 was “inactive” in each case.
Consider `COc1ccc(-c2nc3ccc(C4=C(C)CC(=O)NN4)cc3[nH]2)cc1`, for which the Potency in assay [1] was 12.8 µM (active). The Potency result (in assay [3]; in the assay with CP191; in the assay on CP250; in the assay with CP262; with CP335) was “inactive” each time.
Turning to `CCOC(=O)C(CS)NCCN[C@@H](CS)C(=O)OCC` (stereo partly drawn), the Potency result (in [1]; in assay [2]; with AS120; in the assay with ATS95; in the assay on CP191; in the assay with CP247) was “inactive” in each case. Further, the Potency result with CP250, in the assay with CP262, with CP297, in the assay on CP335, with Dd2 and in the assay on ECU was “inactive” throughout. Further, the Potency entry in the assay with N140, with P93_24, with PAD, in the assay on TAB109, in the assay on TAB113 and with TAB165 was “inactive” each time. The Potency in [3] was 10.2 µM (active).
`CCC(C)C1NC(=O)C(Cc2ccc(O)cc2)NC(=O)C(N)CSSCC(C(=O)N2CCCC2C(=O)NC(CC(C)C)C(=O)NCC(N)=O)NC(=O)C(CC(N)=O)NC(=O)C(CCC(N)=O)NC1=O` (stereo not drawn): the Potency entry (in assay [1]; in assay [3]; with AS120; with ATS95; in the assay with CP191; with CP250) was “inactive” throughout. The Potency result in the assay on CP262, in the assay with CP297, in the assay with CP335, with Dd2, in the assay on ECU and with N140 was “inactive” each time. The Potency entry in the assay on P93_24, in the assay on PAD, in the assay on TAB109, in the assay with TAB113 and in the assay on TAB165 was “inactive” throughout.
Take `CC(C)C[C@H](NC(=O)[C@@H](Cc1c[nH]c2ccccc12)NC(=O)[C@@H](Cc1ccc(O)cc1)NC(=O)[C@@H](CO)NC(=O)[C@@H](Cc1c[nH]c2ccccc12)NC(=O)C(Cc1cnc[nH]1)NC(=O)C1CCC(=O)N1)C(=O)N[C@@H](CCCN=C(N)N)C(=O)N1CCC[C@@H]1C(=O)NCC(N)=O` (stereo partly drawn): the Potency result (in assay [2]; in assay [3]; in the assay on AS120; with ATS95; in the assay on CP191; in the assay on CP247) was “inactive” in each case. Also, the Potency result with CP250, in the assay with CP262, in the assay on CP297, in the assay with CP335, with Dd2 and with ECU was “inactive” in each case. Besides, the Potency entry in the assay on N140, in the assay with P93_24, in the assay on PAD, with TAB109, in the assay with TAB113 and in the assay with TAB165 was “inactive” throughout.
